# A selection: hits, their analogues and other compounds. The true share with any hit is near 3.7%.
# PfHsp90 set2 – growth inhibition of yeast expressing Plasmodium Hsp90; S. cerevisiae expressing PfHsp90, BacTiter-Glo ATP, 48 h; yeast lacking PDR1 and PDR3 efflux regulators; inhibition, % at 9.4 µM; actives 0.32% (n = 310,000); AID 504621;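 active = every replicate shows inhibition above about 80%, whatever the replicate mean, limit read from the data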;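 also: 0% = DMSO neutral controls and 100% = 20 µM radicicol positive controls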
# TIM10 inh – inhibits growth of TIM10 yeast strain; S. cerevisiae TIM10 strain growth, BacTiter-Glo luminescence, 24 h; inhibition, % at 10 µM; actives 1.4% (n = 330,000);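 active = inhibition of 40% or more at the single tested concentration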;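 also: wild-type TIM10 isogenic control strain grown at permissive 25 °C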
# NLRP3 yeast inh – inhibitors of NALP3 inflammasome in yeast. Yeast reconstituted NLRP3/ASC/caspase-1, beta-gal luminescence, 24 h. actives 0.39% (n = 330,000). AID 2825. inhibition, % at 10 µM;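 active = inhibition of 50% or more; inactive = inhibition below 50%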;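 also: plate controls were induced DMSO wells for no effect and uninduced yeast grown without galactose for full effect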
# tim23-1 inh – growth inhibitors of tim23-1 mutant yeast; inhibition, % at 20 µM; actives 1.3% (n = 330,000); AID 463212; S. cerevisiae tim23-1 growth, BacTiter-Glo luminescence, 24 h;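 active = growth inhibition of the mutant yeast at or above 50%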;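 also: temperature-sensitive mutant grown at 25 °C; plate controls were DMSO-treated mutant yeast for no effect and medium wells lacking yeast for full effect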
# tim10-1 inh – growth inhibitors of tim10-1 mutant yeast. inhibition, % at 20 µM. actives 2.2% (n = 330,000). AID 463190. S. cerevisiae tim10-1 ts strain growth, BacTiter-Glo, 24 h;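 active = inhibition of at least 40%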;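 also: mutant grown at 25 °C; 0% = DMSO wells with yeast and 100% = wells holding no yeast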
# tim10-1 confirm – confirmation of tim10-1 mutant yeast growth inhibitors; AID 463213; inhibition, % at 20 µM; S. cerevisiae tim10-1 ts strain growth, BacTiter-Glo, 24 h; actives 56% (n = 7,400); shares compounds with tim10-1 inh;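 active = inhibition of yeast growth at or above a set limit in either of two repeat tests at 20 µM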;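 also: tim10-1 mutant grown at permissive 25 °C to find synthetic lethal compounds; 0% = DMSO yeast wells and 100% = medium wells without yeast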
# TIM10 conf – confirmation of TIM10 yeast growth inhibitors; shares compounds with TIM10 inh; S. cerevisiae tim10 strain growth, BacTiter-Glo luminescence, 24 h; inhibition, % at 10 µM; actives 63% (n = 4,600); AID 463215;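 active = inhibition of yeast growth at or above a set limit in either of two replicates at 10 µM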;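 also: this counterscreen used the strain with wild-type TIM10; 0% = yeast with DMSO and 100% = medium wells lacking yeast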
# Numbers without * were called inactive; . = no result shown.
SMILES,PfHsp90 set2,TIM10 inh,NLRP3 yeast inh,tim23-1 inh,tim10-1 inh,tim10-1 confirm,TIM10 conf
CSc1ccccc1NC(=S)N/N=C/c1cccn1Cc1cccc(C)c1,-27,37,14,16,38,.,.
C/C(CC(=O)Nc1cccc(Cl)c1Cl)=N\NC(=O)c1ccccc1N,-9,25,1,17,41*,29,.
O=C(O)c1ccc(NC(=O)C2(c3ccccc3)CCCC2)cc1,8,-16,11,4,3,.,.
COc1ccc(N2C(=O)/C(=C\c3ccco3)N=C2SCC(=O)NC(C)C)cc1Cl,24,18,7,44,22,.,.
O=C(/C=C/c1ccc2ccccc2n1)c1cc(Cl)ccc1O,-9,54*,17,45,54*,37*,36*
CCc1cc(C(=O)NNC(=S)Nc2cccc(C)c2)cs1,14,23,3,2,36,.,.
CCCCCCCC(=O)N/N=C/c1ccc([N+](=O)[O-])o1,.,49*,28,43,55*,56*,26
O=C(NNc1nc2ccccc2s1)Nc1ccc(F)cc1,-72,10,10,0,28,.,.
CC(=O)Nc1ccc(OS(=O)(=O)c2ccccc2C)cc1,3,-4,30,9,6,.,.
CCOC(=O)c1c(C2COc3ccccc3O2)csc1NC(=O)c1ccccc1 (centres undefined),-1,4,-3,11,4,.,.
Cc1ccccc1OCC(=O)N/N=C/c1ccc([N+](=O)[O-])o1,-12,42*,-3,46,45*,35*,23
O=C(O)c1cccc(Nc2nc(-c3ccccc3)nc3ccccc23)c1,-15,5,10,-2,15,.,.
CCOc1cc(-c2noc(N)c2C#N)cc(OCC)c1OCC,6,67*,-2,48,68*,61*,58*
Cc1ccc2c(c1)C1CN(C)CCC1N2C(=O)c1cccc(S(=O)(=O)N2CC(C)CC(C)C2)c1 (centres undefined),17,55*,13,25,47*,43*,38*
CCCn1c(SCC(=O)Nc2ccccc2N2CCCCC2)nc2c1c(=O)n(C)c(=O)n2C,-5,17,0,17,28,.,.
CC(C)(C)C(=O)/C=c1\[nH]c(=O)/c(=C\c2ccccc2F)s1,-9,27,-2,-1,14,.,.
COc1nnc(-c2ccc(N3CCCCC3)c(N)c2)c2ccccc12,3,49*,22,49,44*,36*,40*
COc1ccc(S(=O)(=O)N2CCC(C(=O)NN3CCCCC3)CC2)cc1OC,7,-1,-2,6,11,.,.
CCOc1c(OC(C)=O)ccc(/C=C2\N=C(SCC)SC2=O)c1[N+](=O)[O-],21,45*,19,37,50*,46*,31*
CNc1ccc(/C=C2\CSc3ccccc3C2=O)cc1[N+](=O)[O-],.,46*,22,29,45*,40*,25
COC(=O)c1ccccc1NC(=S)NC(=O)COc1ccccc1Cl,.,42*,23,34,42*,24,32
O=C(Nc1ccc(Cl)c(C(F)(F)F)c1)c1ccco1,-52,51*,-45,44,46*,56*,12
Nn1cnnc1N/N=C/c1cccc(Cl)c1Cl,11,52*,1,38,51*,50*,60*
CCCCCc1ccc(OCCCC[n+]2cccc(C)c2)c(CCCCC)c1,-23,-73,1,49,31,.,.
CCOc1ccc(N2C(=O)CC(N)C2=O)cc1 (centres undefined),-19,72*,30,40,73*,69*,70*
CC12CCC(C(=O)Nc3nc4ccc(Br)cc4s3)(OC1=O)C2(C)C (centres undefined),-2,48*,-2,28,51*,42*,32*
O=C(Nc1ccc(N2CCN(C(=O)c3ccccc3)CC2)cc1)c1ccc(Br)o1,15,35,3,41,39,.,.
COc1ccccc1C(=O)Nc1ccc(S(=O)(=O)N2CCCCC2c2cccnc2)cc1 (centres undefined),-40,63*,12,38,64*,70*,78*
Cc1ccc2c(c1)sc(-c1ccc(N(C)C)cc1)[n+]2C,13,85*,7,48,70*,74*,82*
